Reference: the supplement of paper PMC6555819

Assays:
Test in all cases: PBM binding z-score (relative to random genomic background probes); higher = stronger binding; sequences stand for … in GC…GCGATTGACAGCGTAGAATGAAGG
[1] = tested on: RARb homodimer (NR concentration 270 nM)
How it was run: (§1)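 Binding z-scores were set against random background probes. The data came from custom Agilent 4×180K protein-binding microarrays carrying double-stranded probes with 34-nt variable regions, incubated 1 h with ligand-free nuclear receptor dimers. Partner-specific antibodies detected binding, and scanned fluorescence was regression-normalized.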

[2] = tested on: RARg:RXRa (NR concentration 270 nM, RXRa partner concentration 90 nM)
How it was run: as §1

[3] = tested on: RARg homodimer (NR concentration 270 nM)
How it was run: as §1

[4] = tested on: RXRa DBDmut IVT, anti-RXR (DBD mutation: RXRa K156A/R161A, NR concentration 90 nM)
How it was run: as §1

[5] = tested on: RXRa homodimer (NR concentration 180 nM)
How it was run: as §1

[6] = tested on: THRa:RXRa (NR concentration 90 nM, RXRa partner concentration 90 nM)
How it was run: as §1

[7] = tested on: THRa homodimer (NR concentration 90 nM)
How it was run: as §1

[8] = tested on: VDR homodimer (NR concentration 270 nM)
How it was run: as §1

Sequence: CCTACTGGGCCACGAAAGGTGATTGATTCAGTGA
- PBM binding z-score [1]: 1.02
- PBM binding z-score [2]: 0.589
- PBM binding z-score [3]: 0.505
- PBM binding z-score [4]: -0.663
- PBM binding z-score [5]: 0.207
- PBM binding z-score [6]: 1.41
- PBM binding z-score [7]: -0.377
- PBM binding z-score [8]: -0.289

Sequence: ATATGTAGGTTACGGTCATTCAGAAAGTAGGGAA
- PBM binding z-score [1]: 2.42
- PBM binding z-score [2]: 2.34
- PBM binding z-score [3]: 2.47
- PBM binding z-score [4]: 0.852
- PBM binding z-score [5]: 1.64
- PBM binding z-score [6]: 2.08
- PBM binding z-score [7]: 0.831
- PBM binding z-score [8]: 0.93

Sequence: CTATGTAGGGTAAGGGGGTCATTCAGTTTGAAAG
- PBM binding z-score [1]: 4.04
- PBM binding z-score [2]: 5
- PBM binding z-score [3]: 3.92
- PBM binding z-score [4]: 2.91
- PBM binding z-score [5]: 5.44
- PBM binding z-score [6]: 3.99
- PBM binding z-score [7]: 2.95
- PBM binding z-score [8]: 6.62

Sequence: CCTAGTAGGTTATGGGGCATTCAGGCAACGGTGA
- PBM binding z-score [1]: 0.8
- PBM binding z-score [2]: 0.878
- PBM binding z-score [3]: 0.852
- PBM binding z-score [4]: -0.581
- PBM binding z-score [5]: 0.835
- PBM binding z-score [6]: 0.719
- PBM binding z-score [7]: 0.289
- PBM binding z-score [8]: 0.0809

Sequence: CGAACTAGGTCACCAGTACAGTGAAGAGGTTGGA
- PBM binding z-score [1]: 3.14
- PBM binding z-score [2]: 4.38
- PBM binding z-score [3]: 5.54
- PBM binding z-score [4]: 1.33
- PBM binding z-score [5]: 3.2
- PBM binding z-score [6]: 3.09
- PBM binding z-score [7]: 1.33
- PBM binding z-score [8]: 0.782

Sequence: ATATGTAGGTTAGCTGGAGTCATTCAGACTAGGC
- PBM binding z-score [1]: 0.259
- PBM binding z-score [2]: 0.523
- PBM binding z-score [3]: 0.683
- PBM binding z-score [4]: -0.228
- PBM binding z-score [5]: 0.583
- PBM binding z-score [6]: 0.807
- PBM binding z-score [7]: -0.355
- PBM binding z-score [8]: -0.00881

Sequence: CGAACTAGGTCACCAAGACAGTGAAGAGGTTGGA
- PBM binding z-score [1]: 3.11
- PBM binding z-score [2]: 4.04
- PBM binding z-score [3]: 4.97
- PBM binding z-score [4]: 1.29
- PBM binding z-score [5]: 3.06
- PBM binding z-score [6]: 2.74
- PBM binding z-score [7]: 1.28
- PBM binding z-score [8]: 0.496

Sequence: CCTTACGGGTCAGTGACAGGTTATAGCATTTGGA
- PBM binding z-score [1]: 2.85
- PBM binding z-score [2]: 4.61
- PBM binding z-score [3]: 3.43
- PBM binding z-score [4]: 1.05
- PBM binding z-score [5]: 3.29
- PBM binding z-score [6]: 2.15
- PBM binding z-score [7]: 0.134
- PBM binding z-score [8]: 0.572

Sequence: CCTACTGGGCCAAGGTCTTTGATCAGTCAAAGCA
- PBM binding z-score [1]: 0.263
- PBM binding z-score [2]: -0.131
- PBM binding z-score [3]: -0.0886
- PBM binding z-score [4]: -1
- PBM binding z-score [5]: -0.568
- PBM binding z-score [6]: 0.0825
- PBM binding z-score [7]: -0.301
- PBM binding z-score [8]: -0.659

Sequence: GATACAGGGTCAAGGCCAGAATACGCGTATTGAT
- PBM binding z-score [1]: 3.49
- PBM binding z-score [2]: 5.5
- PBM binding z-score [3]: 4.93
- PBM binding z-score [4]: 2.08
- PBM binding z-score [5]: 5.95
- PBM binding z-score [6]: 3.62
- PBM binding z-score [7]: 1.21
- PBM binding z-score [8]: 1.6

Sequence: TCGAGTTGGTTACGGGGGCATTCAGGGATGAAGA
- PBM binding z-score [1]: 1.6
- PBM binding z-score [2]: 2.49
- PBM binding z-score [3]: 1.71
- PBM binding z-score [4]: 2.61
- PBM binding z-score [5]: 1.89
- PBM binding z-score [6]: 3.74
- PBM binding z-score [7]: 1.87
- PBM binding z-score [8]: 4.57

Sequence: CTATGTAGTTTAAGGGGGTCATTCAGTTTGAAAG
- PBM binding z-score [1]: 3.89
- PBM binding z-score [2]: 4.53
- PBM binding z-score [3]: 3.58
- PBM binding z-score [4]: 3.27
- PBM binding z-score [5]: 5.05
- PBM binding z-score [6]: 3.79
- PBM binding z-score [7]: 2.91
- PBM binding z-score [8]: 7.03

Sequence: GCTAGTTGGTCAGTAAATGGTCACACACCGGTCG
- PBM binding z-score [1]: 1.28
- PBM binding z-score [2]: 0.401
- PBM binding z-score [3]: 0.586
- PBM binding z-score [4]: 0.286
- PBM binding z-score [5]: 0.551
- PBM binding z-score [6]: -0.021
- PBM binding z-score [7]: -0.105
- PBM binding z-score [8]: 0.116

Sequence: GATACAAGGTCAGCTAGAGGCCAGAGTATGGAAA
- PBM binding z-score [1]: 3.93
- PBM binding z-score [2]: 6.83
- PBM binding z-score [3]: 6.32
- PBM binding z-score [4]: 2.06
- PBM binding z-score [5]: 4.28
- PBM binding z-score [6]: 3.44
- PBM binding z-score [7]: 1.18
- PBM binding z-score [8]: 1.09

Sequence: CAAACTAGGTCAAGGTCAAAGTAGGTTTGTGCCA
- PBM binding z-score [1]: 5.18
- PBM binding z-score [2]: 6.25
- PBM binding z-score [3]: 6.86
- PBM binding z-score [4]: 3.11
- PBM binding z-score [5]: 6.11
- PBM binding z-score [6]: 4.6
- PBM binding z-score [7]: 3.96
- PBM binding z-score [8]: 4.8

Sequence: TGACTGAGGTTAAAGATCAGGGAACGTGGCGTCG
- PBM binding z-score [1]: 0.864
- PBM binding z-score [2]: 2.39
- PBM binding z-score [3]: 1.35
- PBM binding z-score [4]: 0.903
- PBM binding z-score [5]: 3.77
- PBM binding z-score [6]: 2.41
- PBM binding z-score [7]: 0.422
- PBM binding z-score [8]: 0.537

Sequence: ATATGTAGGCTAGGGTCATTCAGAAAGTAGGGAA
- PBM binding z-score [1]: 2.44
- PBM binding z-score [2]: 3.25
- PBM binding z-score [3]: 2.17
- PBM binding z-score [4]: 2
- PBM binding z-score [5]: 4.11
- PBM binding z-score [6]: 3.74
- PBM binding z-score [7]: 2.36
- PBM binding z-score [8]: 2.49

Sequence: AAATGTAGGTTAAGGGTCATTCAGGTTGGTTCGC
- PBM binding z-score [1]: 3.78
- PBM binding z-score [2]: 4.73
- PBM binding z-score [3]: 3.54
- PBM binding z-score [4]: 2.32
- PBM binding z-score [5]: 5.91
- PBM binding z-score [6]: 3.57
- PBM binding z-score [7]: 1.64
- PBM binding z-score [8]: 4.26

Sequence: CGTCGAAGGTCAATGCTAGGTCAGTGAAAGCATT
- PBM binding z-score [1]: 5.11
- PBM binding z-score [2]: 7.62
- PBM binding z-score [3]: 6.84
- PBM binding z-score [4]: 2.5
- PBM binding z-score [5]: 5.4
- PBM binding z-score [6]: 4.28
- PBM binding z-score [7]: 1.03
- PBM binding z-score [8]: 1.91

Sequence: CAAAGTAGGTCAAGGTCAAAGTCGGTTTGTGCCA
- PBM binding z-score [1]: 5.16
- PBM binding z-score [2]: 6.15
- PBM binding z-score [3]: 6.56
- PBM binding z-score [4]: 3.29
- PBM binding z-score [5]: 6
- PBM binding z-score [6]: 4.22
- PBM binding z-score [7]: 3.66
- PBM binding z-score [8]: 4.44

Sequence: AGAATGGGGTTAAGATCAGGGAAACAGAATACAT
- PBM binding z-score [1]: 1.9
- PBM binding z-score [2]: 2.99
- PBM binding z-score [3]: 1.4
- PBM binding z-score [4]: 1.99
- PBM binding z-score [5]: 4.56
- PBM binding z-score [6]: 3.23
- PBM binding z-score [7]: 1.67
- PBM binding z-score [8]: 1.27

Sequence: ATATGTAGGTTAGGGTCATTCAAAAAGTAGGGAA
- PBM binding z-score [1]: 3.59
- PBM binding z-score [2]: 4.25
- PBM binding z-score [3]: 3.19
- PBM binding z-score [4]: 2.67
- PBM binding z-score [5]: 5.4
- PBM binding z-score [6]: 4.28
- PBM binding z-score [7]: 3.27
- PBM binding z-score [8]: 3.17

Sequence: CCGAGTAGGTTACGAGGGGGCATTAAGTGCGAAT
- PBM binding z-score [1]: 2.04
- PBM binding z-score [2]: 3.1
- PBM binding z-score [3]: 2.45
- PBM binding z-score [4]: 1.56
- PBM binding z-score [5]: 2.14
- PBM binding z-score [6]: 3.52
- PBM binding z-score [7]: 0.655
- PBM binding z-score [8]: 3.56

Sequence: CCGATTAGGTTACGAGGGGGCATTCAGTGCGAAT
- PBM binding z-score [1]: 2.56
- PBM binding z-score [2]: 3.12
- PBM binding z-score [3]: 2.54
- PBM binding z-score [4]: 1.96
- PBM binding z-score [5]: 1.52
- PBM binding z-score [6]: 3.91
- PBM binding z-score [7]: 1.57
- PBM binding z-score [8]: 2.8

Sequence: ATCTCTAGGTAAATGTTCAGTGAATCCCGAGGAT
- PBM binding z-score [1]: -0.29
- PBM binding z-score [2]: 0.459
- PBM binding z-score [3]: 0.485
- PBM binding z-score [4]: -0.155
- PBM binding z-score [5]: 0.162
- PBM binding z-score [6]: 0.097
- PBM binding z-score [7]: 0.171
- PBM binding z-score [8]: -0.0904

Sequence: CCGCGTAGGTTACGAGGGGGCATTCAGTGCGAAT
- PBM binding z-score [1]: 2.04
- PBM binding z-score [2]: 3.34
- PBM binding z-score [3]: 2.15
- PBM binding z-score [4]: 1.51
- PBM binding z-score [5]: 2.28
- PBM binding z-score [6]: 3.95
- PBM binding z-score [7]: 0.24
- PBM binding z-score [8]: 2.58

Sequence: CCTACTGGGCCAAGGTCATAGATCAGTCAAAGCA
- PBM binding z-score [1]: 3.17
- PBM binding z-score [2]: 3.62
- PBM binding z-score [3]: 2.88
- PBM binding z-score [4]: 0.741
- PBM binding z-score [5]: 3.51
- PBM binding z-score [6]: 3.38
- PBM binding z-score [7]: 2.25
- PBM binding z-score [8]: 1.92

Sequence: CCGTACGGGTCAAGGTTATAGCACGGGTGGTACG
- PBM binding z-score [1]: 3.24
- PBM binding z-score [2]: 4.93
- PBM binding z-score [3]: 4.6
- PBM binding z-score [4]: 0.337
- PBM binding z-score [5]: 5.61
- PBM binding z-score [6]: 3.09
- PBM binding z-score [7]: 0.588
- PBM binding z-score [8]: 1.37
